# PubChem BioAssay AID504329 (Southern Research Specialized Biocontainment Screening …, 2011)
# Several values for one entry are separate records, joined by “and”; a condition that tells them apart may be missing. Equal values may be shown once. In all, about 340,000 compounds went through this assay and about 1,000 (0.29%) were called active. No stated cut-off is given here; in the data, inconclusive means inhibition above about 27% without an active follow-up result; inactive means below that. A selection follows. Potency and affinity values are given separately.
# Experiment: NS1A inhibition, H1N1 influenza, cell based functional assay (AID 504329)
# Settings: percent inhibition, at 12.5 µM, stronger effect = higher value
row,Structure (SMILES),inhibition
1,COC(=O)c1cc(C(=O)OCC(=O)NC2CCS(=O)(=O)C2)cc([N+](=O)[O-])c1 (stereo not drawn),6.69% (inactive)
2,O=C(CCC1CCCN(C(=O)c2ccoc2)C1)NCc1ccccc1F (stereo not drawn),-1.5% (inactive)
3,COc1ccccc1NC(=O)Nc1nc(CC(=O)Nc2ccc(F)cc2)cs1,-9.19% (inactive)
4,COc1ccccc1NC(=O)Nc1nc(CC(=O)Nc2ccc(OC)c(OC)c2)cs1,-0.35% (inactive)
5,O=C(Cn1nnc(-c2ccccc2F)n1)Nc1ccc2c(c1)OCCO2,-0.7% (inactive)
6,C[C@H](NC(=O)c1nc[nH]c1C(=O)N1CCc2ccccc2C1)c1ccccc1,-11.5% (inactive)
7,O=C(N/N=C/c1cccc2cccnc12)c1ccccc1O,0.6% (inactive)
8,COc1ccc(C(=O)N/N=C/c2cccnc2)cc1,-5.94% (inactive)
9,O=C(COc1ccc(Cl)cc1)N/N=C/c1cccc2cccnc12,2.4% (inactive)
10,COc1ccc(C(=O)N/N=C/c2ccc3cccc(O)c3n2)cc1,-2.2% (inactive)
11,CCOc1ccccc1C=NNC(=O)c1cccc2ccccc12,-22.3% (inactive)
12,CCOc1ccc(C(=O)Nc2cccc3cccnc23)cc1,-4.15% (inactive)
13,CCN(CC)CCNC(=O)/C(=C/c1cn(C)c2ccccc12)NC(=O)c1ccc(OC)c(OC)c1,-22.9% (inactive)
14,COC(=O)Cc1[nH]nc2c1C(c1cccc(OC)c1OC)C(C#N)=C(N)O2 (stereo not drawn),-3.61% (inactive)
15,CN(c1ccccc1)S(=O)(=O)CS(=O)(=O)N(C)c1ccccc1,-0.79% (inactive)
16,COc1ccccc1CNC(=O)CCCn1nc(C)n2ccnc2c1=O,-0.77% (inactive)
17,CCCOc1ccc(N2CC(C(=O)Nc3ccc(N4CCOCC4)cc3)CC2=O)cc1 (stereo not drawn),-0.783% (inactive)
18,CCCC(C)C(=O)Nc1cccc(NC(C)=O)c1 (stereo not drawn),-2.06% (inactive)
19,COc1ccccc1CNC(=O)COC(=O)c1cccc(-n2cnnn2)c1,-6.66% (inactive)
20,Cc1ccc(NC(=O)C2CCCN2C(=O)OCc2ccccc2)c(O)c1 (stereo not drawn),0.49% (inactive)
21,COc1cc(/C=C2\SC(N)=NC2=O)cc(Cl)c1O,4.85% (inactive)
22,COc1cc(/C=C2\SC(c3ccc(C)cc3)=NC2=O)cc(OC)c1O,17.9% (inactive)
23,O=C(CCN1C(=O)c2ccccc2C1=O)NCc1ccccc1,5.94% (inactive)
24,CCN(CC)c1ccccc1,-3.57% (inactive)

row,Structure (SMILES),inhibition
1,CCN(CC)c1ccc(C(=O)O)cc1,15.6% (inactive)
2,CCN(CC)c1ccc(SS(=O)(=O)O)cc1,-7.03% (inactive) and 0.65% (inactive)
3,CCN(CC)c1ccc(/C=C2\C(=O)c3ccc(C(=O)O)cc3C2=O)cc1,20.7% (inactive)
4,CCN(CC)c1ccc(NC(=O)Nc2ccc(C(C)=O)cc2)cc1,7.64% (inactive)
5,CCN(CC)c1ccc(C(=S)NCc2ccccc2)cc1,-0.32% (inactive)
6,COC(=O)C1=C(C)N(CCCC(=O)O)C(=O)NC1c1ccccc1OS(=O)(=O)c1ccc([N+](=O)[O-])cc1 (stereo not drawn),13.1% (inactive)
7,Cc1cc(C)cc(NC(=O)COC(=O)CCc2ccc(S(=O)(=O)N3CCOCC3)cc2)c1,3.45% (inactive)
8,Cc1cccc2cc(C#N)c(SCC(=O)Nc3ccccc3N3CCOCC3)nc12,-15.7% (inactive)
9,Cc1ccc([N+](=O)[O-])cc1S(=O)(=O)Nc1ccc(-c2ccc(N3CCOCC3)nn2)cc1,-3.07% (inactive)
10,COCCCNC(=O)c1ccc2c3c(onc13)-c1ccccc1C2=O,17.2% (inactive)
11,COC(CNC(=O)c1coc2nc3ccccc3nc12)OC,17% (inactive)
12,CCOC(=O)N1CCN(C(=O)c2cn(CC)c3ccc(S(=O)(=O)N4CCC(C)CC4)cc3c2=O)CC1,-9.88% (inactive)
13,CCOc1ccc(C(=O)N/N=C(\c2ccccc2)c2ccccn2)cc1,-0.16% (inactive)
14,O=C(NN=C(c1ccccc1)c1ccccn1)c1ccccc1,-14.3% (inactive)
15,C/C(CC(=O)Nc1ccccn1)=N\NC(=O)c1cnccn1,-7.52% (inactive)
16,CCc1ccc(NC(=S)N(Cc2ccccc2)Cc2ccccn2)cc1,11.1% (inactive)
17,O=C(CCc1nnc(COc2ccccc2)o1)NCCc1cccs1,-7.18% (inactive)
18,FC(F)(F)c1ccc(Cl)c(-n2c(-c3cc(C4CC4)[nH]n3)n[nH]c2=S)c1,8.02% (inactive)
19,CC(CC(=O)OCC(=O)NC1CCS(=O)(=O)C1)c1ccccc1 (stereo not drawn),4% (inactive)
20,CC(=O)N(Cc1cccs1)Cc1cc2ccc(C)c(C)c2nc1Cl,-4.22% (inactive)
21,Cc1ccc2oc(Nc3nc(C)c(C)c(C)n3)nc2c1,-16.7% (inactive)
22,Cc1nc(Nc2nc3ccccc3o2)nc(C)c1C,5% (inactive)
23,Cc1cc(C)nc(Nc2nc3ccccc3o2)n1,-16.8% (inactive)
24,Cc1ccc2oc(Nc3nc(C)cc(C)n3)nc2c1,-7.76% (inactive)

row,Structure (SMILES),inhibition
1,CCCSc1nc2cc(C)c(C)cc2n1CC(C)O (stereo not drawn),-12.9% (inactive)
2,Cc1ccc(C(=O)Nc2cccc(C(F)(F)F)c2)cc1NC(=O)c1c[nH]c2cc(C(F)(F)F)ccc2c1=O,-5.49% (inactive)
3,CC(C)N(C(=O)CN1C(=O)NC2(CCCCCC2)C1=O)C(C)C,-2.18% (inactive)
4,Cc1cccc(C)c1NC(=O)c1sccc1SCC#N,-4.84% (inactive)
5,CC[n+]1c(-c2ccccc2)c2cc(N)ccc2c2ccc(N)cc21,7.81% (inactive)
6,C[n+]1c2cc(N)ccc2cc2ccc(N)cc21,-0.44% (inactive) and -3.15% (inactive)
7,Cc1ccc2c(c1)c1c3n2CCN(C(=O)CN2CCN(C)CC2)C3CCC1 (stereo not drawn),7.29% (inactive)
8,Cc1ccc2c(c1)c1c3n2CCN(C(=O)CCl)C3CCC1 (stereo not drawn),1.19% (inactive)
9,COc1ccc(Nc2nc(N)nc(CSC(=S)N3CCN(C)CC3)n2)cc1,-7.34% (inactive)
10,CN(C)c1cccc2cccc(N(C)C)c12,11.8% (inactive)
11,CN(C)c1ccc(N=Nc2ccc(S(N)(=O)=O)cc2)cc1,12.4% (inactive)
12,CN(C)c1ccc(C2Nc3cccc4cccc(c34)N2)cc1,1.96% (inactive)
13,Cc1ccc(N=Nc2ccc(O)cc2)c(Br)c1,10.2% (inactive)
14,Cc1ccc(S(=O)(=O)NCCSc2ncccn2)cc1,2.89% (inactive)
15,C=CCNC(=S)/C(=C(/[O-])c1ccc([N+](=O)[O-])cc1)[n+]1ccccc1,-7.17% (inactive)
16,COc1ccc(C(=O)COC(=O)CCn2nnc(-c3cccc(O)c3OC)n2)cc1,-2.1% (inactive)
17,NC(=O)C1CCN(C2=C(NS(=O)(=O)c3ccccc3)C(=O)c3ccccc3C2=O)CC1,24.5% (inactive)
18,CC1CCN(C2=C(NS(=O)(=O)c3ccc(Cl)cc3)C(=O)c3ccccc3C2=O)CC1,-3.44% (inactive)
19,CC(=O)Nc1ccc(S(=O)(=O)NC2=C(N3CCN(c4ccc(F)cc4)CC3)C(=O)c3ccccc3C2=O)cc1,27.2% (inactive)
20,CN1CCN(C2=C(NS(=O)(=O)c3ccccc3)C(=O)c3ccccc3C2=O)CC1,-2.49% (inactive)
21,CC1CCCN(C2=C(NS(=O)(=O)c3ccc(Br)cc3)C(=O)c3ccccc3C2=O)C1 (stereo not drawn),27.1% (inactive)
22,CN(C(=O)c1cccs1)c1ccc(OCC(=O)N2CCC(C(N)=O)CC2)cc1,-3.1% (inactive)
23,CCOC(=O)C(C#N)=C1CCN(Cc2ccccc2)CC1,-28.1% (inactive)
24,CCOC(=O)/C(C#N)=C1\C(=O)N(Cc2ccccc2)c2ccccc21,13.1% (inactive)

row,Structure (SMILES),inhibition
1,O=C(N/N=C/c1cn(-c2ccccc2)nc1-c1cccnc1)c1ccccc1,-7.1% (inactive)
2,O=C(c1ccc2ccccc2n1)N1CCN(c2ccccc2)CC1,-4.44% (inactive)
3,Cc1ccc(NC(=O)c2ccc(Nc3c([N+](=O)[O-])cc([N+](=O)[O-])cc3[N+](=O)[O-])cc2)cc1,2.68% (inactive)
4,COc1ccc(Nc2ccc3c(c2)=NC2(CCCCC2)[N+]=3[O-])cc1,26.2% (inactive)
5,COc1ccc(NC2=NC3(CCCCC3)N=C(N)N2)cc1,-15.4% (inactive)
6,CC(=O)c1ccc(Nc2c([N+](=O)[O-])ccc3nonc23)cc1,6.86% (inactive)
7,COC(=O)C1=C(c2cccc(OC)c2OC)C[C@@H]2CC[C@H]1N2C(=O)NCCS(C)=O (stereo partly drawn),-8.82% (inactive)
8,CC1Cc2ccccc2N1C(=O)COC(=O)c1ccc(Cl)c(S(=O)(=O)N2CCOCC2)c1 (stereo not drawn),9.33% (inactive)
9,COC(=O)c1nnn(-c2cccc(Cl)c2)c1C(=O)OC,-5.37% (inactive)
10,O=C(CN(Cc1ccc(F)cc1)C(=O)CCC(=O)Nc1nccs1)NCC1CCCO1 (stereo not drawn),-15.5% (inactive)
11,O=C(Nc1cccc(-n2cnnn2)c1)c1ccc(C(F)(F)F)cc1,-1.71% (inactive)
12,Cc1ccc(S(=O)(=O)c2nc(N3CCOCC3)sc2Cl)cc1,-3.55% (inactive)
13,CC1=NN(c2ccccc2)C(=O)C1N=Nc1ccc(S(N)(=O)=O)cc1 (stereo not drawn),1.05% (inactive)
14,CC(=O)Nc1ccc(N2N=C(C)C(N=Nc3ccccc3)C2=O)cc1 (stereo not drawn),22.2% (inactive)
15,CC1=NN(c2ccccc2)C(=O)C1N=Nc1ccccc1 (stereo not drawn),-6.95% (inactive)
16,CC1=NN(c2ccccc2)C(=O)C1N=Nc1cccc(O)c1 (stereo not drawn),0.04% (inactive)
17,COc1ccc(N2CCN(c3nc4c(C)cccn4c(=O)c3C=C(C#N)C#N)CC2)cc1,-22.9% (inactive)
18,O=C(NNC(=O)c1cccs1)c1ccncc1,-2.62% (inactive)
19,COc1ccc([C@H]2CC(=O)C=C(c3cccc4c3sc3ccccc34)C2)cc1OC,7.03% (inactive)
20,Nc1nc(NC(=O)c2ccccc2)nn1-c1ccccc1,-6.76% (inactive)
21,Nc1nc(NC(=O)c2ccco2)nn1-c1ccccc1,5.18% (inactive)
